These molecules were tested against Torsin-1A-interacting protein 1 (Homo sapiens) (UniProt Q5JTV8) (assay: LAP1 binders from COS7 cell lysate, primary screen, small-molecule microarray, 635/667 nm fluorescence (AID 1116)). Details: COS7-hLAP1 lysate binding, 635 nm fluorescence, higher = more signal.
Torsin-1A-interacting protein 1 (Homo sapiens), sequence (Q5JTV8 whole entry, looked up): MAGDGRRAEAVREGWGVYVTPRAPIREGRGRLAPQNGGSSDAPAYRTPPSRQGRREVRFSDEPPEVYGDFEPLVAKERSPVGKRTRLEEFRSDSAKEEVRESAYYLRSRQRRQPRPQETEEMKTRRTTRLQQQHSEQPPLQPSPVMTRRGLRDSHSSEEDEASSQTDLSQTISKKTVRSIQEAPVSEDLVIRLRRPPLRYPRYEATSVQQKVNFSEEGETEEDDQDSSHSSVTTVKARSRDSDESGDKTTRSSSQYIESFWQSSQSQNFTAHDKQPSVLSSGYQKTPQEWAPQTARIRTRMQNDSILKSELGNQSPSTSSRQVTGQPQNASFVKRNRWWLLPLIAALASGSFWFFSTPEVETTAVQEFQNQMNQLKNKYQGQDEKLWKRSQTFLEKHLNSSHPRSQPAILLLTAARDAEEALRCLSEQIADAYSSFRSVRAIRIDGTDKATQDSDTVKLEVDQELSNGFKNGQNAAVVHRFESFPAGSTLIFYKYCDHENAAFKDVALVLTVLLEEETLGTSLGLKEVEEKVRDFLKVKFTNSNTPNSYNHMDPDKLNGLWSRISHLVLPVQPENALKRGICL

Compound | composite z-score
O=C1C[C@@H](O)[C@@H](O)[C@@H]2[C@@H]3C(=O)N(c4ccc(F)cc4F)C(=O)[C@@H]3CC[C@H]12 | 0.82
Cc1cc(C)c(-c2cc([C@H](C)ON=C[C@@H](C)[C@H](OCc3ccccc3)C(C)C)on2)c(C)c1 | -0.601
CCN1C(=O)[C@H]2[C@H]3[C@H](O)[C@H](O)CC(=NOCC=C(C)CCC=C(C)C)[C@@H]3CC[C@H]2C1=O | 0.0411
CC(CCC(=O)OC[C@H]1O[C@H](C#Cc2ccccc2)C=C[C@@H]1Oc1ccc(C)cc1)=NOC[C@@H](C)[C@H](OCc1ccccc1)C(C)C | -0.746
CCOC(=O)CCN1C(=O)[C@H]2[C@H]3[C@H](O)[C@H](O)CC(=NO[C@@H]4O[C@H](CO)[C@@H](O)[C@H](O)[C@H]4O)[C@H]3CC[C@H]2C1=O | -0.127
CC1(C)O[C@H]2OC([C@H](O)CON3C(=O)c4ccccc4C3=O)[C@H](O)[C@H]2O1 (stereo partly specified) | -0.1
CC(CCN1CCc2nc(-c3ccccc3)c(-c3ccccc3)cc2C1)=NO[C@H](C)c1cn([C@H](CO)Cc2ccccc2)nn1 | 0.34
CON=C(C)CCN1CCCc2nc(C)c(C)cc21 | 0.501
CC(=O)OC[C@H]1O[C@@H](ON=C(C)CCC(=O)OC[C@H]2O[C@H](C#Cc3ccccc3)C=C[C@@H]2Oc2ccc(C)cc2)[C@H](OC(C)=O)[C@@H](OC(C)=O)[C@@H]1OC(C)=O | 0.415
CCN1C(=O)[C@H]2[C@H]3[C@H](O)[C@H](O)CC(=NO[C@H](C)c4cn([C@H](CO)Cc5ccccc5)nn4)[C@@H]3CC[C@H]2C1=O | 0.476
CC(=O)OC[C@H]1O[C@@H](ON=C(C)C)[C@H](OC(C)=O)[C@@H](OC(C)=O)[C@@H]1OC(C)=O | -0.958
CC(C)CON=C1C[C@@H](O)[C@@H](O)[C@@H]2[C@@H]3C(=O)N(c4ccc(F)cc4F)C(=O)[C@@H]3CC[C@@H]12 | 0.142
C=C(C)C(=O)OC[C@H]1CN2[C@@H](CC[C@@H](C)[C@@H]2c2ccc(Br)cc2)C(=O)O1 | -0.273
CC(CCN1CCCc2nc(C)c(C)cc21)=NOC[C@@H](O)COCc1ccco1 | 2.57
O=C1C=C[C@@H](O)[C@@H]2[C@@H]3C(=O)N(Cc4ccc5c(c4)OCO5)C(=O)[C@@H]3CC[C@@H]12 | -0.127
CC(C)(C)N1C(=O)[C@H]2[C@H]3[C@H](O)[C@H](O)CC(=NOC[C@@H](O)COCc4ccco4)[C@@H]3CC[C@H]2C1=O | 1.45
C=CC[C@@H]1C=CC(ON=C(C)C)[C@@H](CO)O1 (stereo partly specified) | -0.275
CCC1=NOC(CCC2CC(OC(=O)NCc3cccc4c3OCO4)CC3(CCCC(COC(=O)NCCc4ccc(Cl)cc4)O3)O2)C1 (stereo unspecified) | -0.342

Compound | composite z-score
C#CCCCON=C1C[C@@H](O)[C@@H](O)[C@@H]2[C@@H]3C(=O)N(C4CCCCC4)C(=O)[C@@H]3CC[C@@H]12 | 0.366
CC(=O)OC[C@H]1O[C@H](CC=NOC[C@@H](O)COCc2ccco2)C=C[C@@H]1OC(C)=O | 1.58
CC(C)=NOC(C)CN1CCCc2nc(C)c(C)cc21 (stereo unspecified) | -0.0182
CCOC(=O)[C@H](Cc1ccccc1)NC(=O)CCC1CC(OC(=O)NCc2cccc3ccccc23)CC2(CCCC(COC(=O)NCC3CCCCC3)O2)O1 (stereo partly specified) | 0.128
O=C1C[C@H](c2ccccc2)[C@H](c2ccc(Br)cc2)O1 | -0.264
COC(=O)[C@H](C)NC(=O)CCC1CC(OC(=O)NCCc2ccc(F)cc2)CC2(CCCC(COC(=O)NCC3CCCCC3)O2)O1 (stereo partly specified) | 0.774
CN1CCc2nc(-c3ccccc3)c(-c3ccccc3)cc2C1 | 0.269
CC#CCOCCC=C1c2ccccc2[C@@H](OC)[C@@H]1C | 0.139
C#CCCCON=C1C[C@@H](O)[C@@H](O)[C@@H]2[C@@H]3C(=O)N(C[C@@H]4CCCO4)C(=O)[C@@H]3CC[C@H]12 | 0.742
O=C1[C@H]2[C@H]3[C@H](O)[C@H](O)CC(=NO[C@@H]4O[C@H](CO)[C@@H](O)[C@H](O)[C@H]4O)[C@H]3CC[C@H]2C(=O)N1c1ccc(F)cc1F | -0.267
CCCNC(=O)OC[C@H]1O[C@H](CCON=C2C[C@@H](O)[C@@H](O)[C@@H]3[C@@H]4C(=O)N(CC)C(=O)[C@@H]4CC[C@@H]23)C=C[C@@H]1Oc1ccc(OC)cc1 | -0.0137
CC(C)=CCCC(C)=CCON=C1C[C@@H](O)[C@@H](O)[C@@H]2[C@@H]3C(=O)N(c4cccc(Oc5ccccc5)c4)C(=O)[C@@H]3CC[C@H]12 | 0.173
COc1ccc(OC[C@@H](CO)OC)cc1 | 0.551
COc1ccc(OC[C@H]2CN3[C@@H](CC[C@@H](C)[C@@H]3c3ccc(Br)cc3)C(=O)O2)cc1 | 0.5
Cc1ccc(S(=O)(=O)N[C@@H]2COC(=O)CC=C[C@@H](C)[C@H](NS(=O)(=O)c3ccc(C)cc3)COC(=O)[C@H](C)NC(=O)CC=C[C@H]2C)cc1 | -0.123
CC(C)CON=C1C[C@@H](O)[C@@H](O)[C@@H]2[C@@H]3C(=O)N(C(C)(C)C)C(=O)[C@@H]3CC[C@@H]12 | 0.0031
CCOC(=O)CCN1C(=O)[C@H]2[C@H]3[C@H](O)[C@H](O)CC(=O)[C@@H]3CC[C@H]2C1=O | 0.597
CCOC(=O)[C@H](CC(C)C)NC(=O)CCC1CC(OC(=O)NCc2ccc3c(c2)OCO3)CC2(CCCC(COC(=O)NCCC(C)C)O2)O1 (stereo partly specified) | 0.0461

Reference: PubChem BioAssay
